Only some compounds are listed: those with a hit (about 3.5% of all), similar ones and a draw of the others.
GPR151 activ: human GPR151 activation; 650,000 tested, 1% active; AID 1508602; Q8TDV0; PathHunter beta-arrestin GPR151 cells, luminescence; activation, % at 11.2 µM; in the data active = activation above about 4.9%
TEAD-YAP inh: TEAD-YAP interaction inhibition. AID 1259422. HEK-TIYL cells, TEAD-Gal4/YAP UAS-luciferase luminescence. inhibition, % at 9.12 µM. 640,000 tested, 1.4% active; in the data active = inhibition above about 32%
FBW7 activator: human FBW7 E3 ligase activation, primary screen; AlphaScreen FBW7–phospho-cyclin E peptide binding, activator screen; normalized activity (activation), % at 26.1 µM; 650,000 tested, 0.13% active; Q969H0; in the data active = normalized activity above about 1.9%;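 note: purified mutant Fbw7 with reduced substrate affinity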
Target sequence (Q969H0 whole entry, looked up): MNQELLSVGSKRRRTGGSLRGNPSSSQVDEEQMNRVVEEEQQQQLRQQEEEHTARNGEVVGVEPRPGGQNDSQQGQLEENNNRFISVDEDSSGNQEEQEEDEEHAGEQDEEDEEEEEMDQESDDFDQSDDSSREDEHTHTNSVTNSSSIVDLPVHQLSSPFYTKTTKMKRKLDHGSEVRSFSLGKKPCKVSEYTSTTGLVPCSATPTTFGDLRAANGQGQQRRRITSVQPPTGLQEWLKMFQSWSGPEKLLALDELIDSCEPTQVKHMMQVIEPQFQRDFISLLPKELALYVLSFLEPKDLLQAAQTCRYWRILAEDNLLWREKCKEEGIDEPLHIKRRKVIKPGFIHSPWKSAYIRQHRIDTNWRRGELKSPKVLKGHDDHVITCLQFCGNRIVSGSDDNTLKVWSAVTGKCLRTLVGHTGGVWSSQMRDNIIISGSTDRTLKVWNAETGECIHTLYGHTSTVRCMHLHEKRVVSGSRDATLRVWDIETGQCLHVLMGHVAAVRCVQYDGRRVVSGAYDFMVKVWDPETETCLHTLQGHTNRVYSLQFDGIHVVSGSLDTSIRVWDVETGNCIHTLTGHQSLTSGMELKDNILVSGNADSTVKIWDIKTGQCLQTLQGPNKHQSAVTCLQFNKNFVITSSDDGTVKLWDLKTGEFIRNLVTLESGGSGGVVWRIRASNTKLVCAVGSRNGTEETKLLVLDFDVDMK
MITF inh: inhibitors of human MITF; O75030; 650,000 tested, 0.91% active; AlphaScreen MITF homodimerization, bead proximity signal; inhibition, % at 2.6 µM; in the data active = inhibition above about 50%
GPR151 confirm: confirmation of human GPR151 activators; shares compounds with GPR151 activ; GPR151 PathHunter beta-arrestin cells, luminescence, 90 min; % of EA-reagent control over plate median; activation, % at 11.2 µM; 6,700 tested, under 10 active; AID 1508609;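 active = mean percent activation across replicates above the confirmation screen cutoff of 4.91%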
GPR119 ag: counter-screen for GPR151 activators: effect on human GPR119; shares compounds with GPR151 activ; GPR119 PathHunter beta-arrestin cells, luminescence, 90 min; 0 = compound-well median, 100 = enzyme-acceptor control; activation, % at 11.2 µM; 6,700 tested, 0.3% active;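 active = mean percent activation in the counterscreen above 29.09%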;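 note: counterscreen on off-target GPR119 to flag nonselective hits from the GPR151 activator screen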
Of the large screens only hits and unclear results are named; the others gave an inactive call (follow-up assays come after a bar, where shown).

O=C1Nc2cc(C(=O)N3CCN(c4cccc(Cl)c4)CC3)ccc2Sc2ccccc21	none
COc1ccc(CNC(=O)c2cccc(F)c2)cc1	none
CCOCCOC(=O)C1=C(C)Nc2ccc(C)cc2S1	GPR151 activ 13 | GPR151 confirm inactive | GPR119 ag inactive
CCCCS(=O)(=O)CC(O)CSc1nc(-c2ccc(OC)cc2)cc(-c2ccccc2)c1C#N (stereo not drawn)	none
CC(Oc1ccccc1)C(=O)Nc1ccc(F)cc1F (stereo not drawn)	GPR151 activ 5.3 | GPR151 confirm inactive | GPR119 ag inactive
CCOc1cc(/C=C2/C(=O)ON=C2C)ccc1O	none
CCOc1ccc(NC(=O)C2C3C=CC4(O3)C2C(=O)N(C2CCCCCCC2)C4C(=O)NC2CCCCC2)cc1 (stereo not drawn)	none
COc1ccc(/C=C/C(=O)NCCc2ccccc2)cc1	none
Cc1nn(-c2ccccc2)c(-n2cccc2)c1C(=O)Nc1ccc2c(c1)OCO2	none
CCCN1CCN(c2ncnc3sc(C(=O)Nc4ccc5c(c4)OCCO5)c(C)c23)CC1	none
CCOC(=O)c1c(N)c(C#N)cn1-c1ccccc1	GPR151 activ 8.6 | GPR151 confirm inactive | GPR119 ag inactive
CC(=O)Nc1cnn(-c2ccc(C(=O)NC(c3ccncc3)c3ccccc3C)cc2)c1 (stereo not drawn)	GPR151 activ 5.4 | GPR151 confirm inactive | GPR119 ag inactive
COc1ccccc1N=Cc1c(O)n(Cc2ccccc2)c(=O)c2ccccc12	none
Cc1cccc(CNC2CCN(c3ccc(C(=O)N4CCCC(O)C4)cc3)CC2)n1 (stereo not drawn)	GPR151 activ 6.7 | GPR151 confirm inactive | GPR119 ag inactive
COCC(=O)NC1CCN(C(=S)Nc2ccccc2Cl)CC1	none
Cc1cccc(NC(=O)C(c2ccc(Cl)cc2Cl)N2CCC2=O)c1 (stereo not drawn)	GPR151 activ 7.8 | GPR151 confirm inactive | GPR119 ag inactive
FC(F)(F)c1ccc(Cn2cnc3c(NC4CC4)nc(-c4ccc(N5CCOCC5)nc4)nc32)cc1	GPR151 activ 8.0 | GPR151 confirm inactive | GPR119 ag inactive
COc1ccc(C2C(C#N)=C(N)Oc3n[nH]c(C)c32)c2ccccc12 (stereo not drawn)	GPR151 activ 5.5 | GPR151 confirm inactive | GPR119 ag inactive
CC(C)(C)C(=O)NC(=S)N1CCOCC1	none
CC1CCN(Cc2nnnn2CCCC(=O)N2CCNC(=O)C2c2cccc(F)c2)CC1 (stereo not drawn)	none
C(=N\n1cnnc1)/c1ccc2c(c1)OCCO2	GPR151 activ 12 | GPR151 confirm inactive | GPR119 ag inactive
Cc1ccc(/C=N/N=C(/c2ccc(Cl)cc2)C23CN4CN(CN(C4)C2)C3)o1	none
Cc1nc2ccc(S(=O)(=O)N(C)CC(=O)NC(C)(C)C)cc2s1	none
O=C(NCc1ccccc1Cl)c1ccc2c(c1)ncn2-c1ccc(F)cc1F	none
COc1ccc(/C=C2\SC(=S)N(CCC(=O)NCCO)C2=O)cc1	GPR151 activ 5.1 | GPR151 confirm inactive | GPR119 ag inactive
CCn1c2ccccc2c2cc(/C=N/n3cn[nH]c3=S)ccc21	GPR151 activ 5.0 | GPR151 confirm inactive | GPR119 ag inactive
Fc1ccc(CSc2nc3ccccc3c3nc(-c4ccccc4)nn23)cc1	none
Cc1ccc(Nc2c(-c3ccc(N4CCOCC4)cc3)nc3c[n+](CC(N)=O)ccn23)cc1	GPR151 activ 5.1 | GPR151 confirm inactive | GPR119 ag inactive
CC(=O)c1ccc(Oc2ccc(-c3cnc4ccccc4n3)cc2[N+](=O)[O-])cc1	none
CC(=O)Nc1ccc(NC(=O)c2cnc(-c3ccccc3)s2)cc1	GPR151 activ 5.9 | GPR151 confirm inactive | GPR119 ag inactive
CCOC(=O)N1CCN(C(=O)c2cccn3c(=O)c4ccc(Cl)cc4nc23)CC1	none
CC(=O)Nc1ccc(Nc2nc(Nc3ccc(N4CCOCC4)cc3)ncc2C)cc1	none
CCOc1ccccc1C(=S)N1CCN(CCO)CC1	none
COc1ccccc1OCC(=O)NCc1ccc(C)cc1	GPR151 activ 5.4 | GPR151 confirm inactive | GPR119 ag inactive
COc1cc(OC)cc(-n2nc(C(=O)N(C)c3ccc(C(C)C)cc3)c3ccccc3c2=O)c1	none
O=C(CCCc1ccccc1)Nc1ccc(Br)cc1C(=O)O	GPR151 activ 5.9 | GPR151 confirm inactive | GPR119 ag inactive
COc1ccc2nc3sc(C(=O)N4CCN(c5ccccc5OC)CC4)c(N)c3cc2c1	none
CCCNC(=O)CC1(c2ccccc2)C(=O)c2ccccc2C1=O	none
CN1C(=O)CC(CC(=O)N2CCCN(C=O)CC2)(c2ccc(-c3ccccc3)cc2)C1=O (stereo not drawn)	none
Cc1ccc(NC(=O)c2cc(S(=O)(=O)N3CCN(c4ccccc4)CC3)ccc2F)cc1F	none
COc1ccc2c(c1)O/C(=C\c1ccc(OS(C)(=O)=O)c(OC)c1)C2=O	none
CCN(c1ccccc1C)S(=O)(=O)c1nnc(NC(=O)c2ccc(F)cc2)s1	GPR151 activ 10 | GPR151 confirm inactive | GPR119 ag inactive
NC(=O)c1ccsc1NC(=O)CSc1ccc(Cl)cc1	GPR151 activ 9.5 | GPR151 confirm inactive | GPR119 ag inactive
CCOc1ccccc1N1CCN(C(=O)Nc2ccc(OC)c(OC)c2)CC1	GPR151 activ 7.8 | GPR151 confirm inactive | GPR119 ag inactive
COc1ccccc1NC(=O)c1ccc(SCC(=O)NC2CCCCCC2)c([N+](=O)[O-])c1	GPR151 activ 8.3 | GPR151 confirm inactive | GPR119 ag inactive
O=C(Nc1cc(Oc2ccc(I)cc2)cc([N+](=O)[O-])c1)c1cccc(Cl)c1	none
Cn1nnc2cc(NC(=O)Nc3ccc(Br)cc3)ccc21	GPR151 activ 5.9 | GPR151 confirm inactive | GPR119 ag inactive
CC(=O)NCCCc1nc(-c2ccccc2)nc(N)c1-c1nc2ccccc2s1	none
Cc1nc(Nc2cccc(F)c2)nc(N2CCCC2)c1[N+](=O)[O-]	none
OCC1(CCc2ccccc2)CCN(Cc2cnc(N3CCCC3)s2)CC1	GPR151 activ 6.6 | GPR151 confirm inactive | GPR119 ag inactive
CCOc1ccc(S(=O)(=O)NCCC(=O)OCC(=O)c2c[nH]c3ccccc23)cc1	none
COc1ccc(C2C(C(=O)OCC(C)C)=C(C)NC3=C2C(=O)CC(c2ccc(Cl)cc2)C3)cc1 (stereo not drawn)	GPR151 activ 5.5 | GPR151 confirm inactive | GPR119 ag inactive
c1ccc2[nH]c(CNc3nc(Nc4ccc(N5CCOCC5)cc4)nc4c3ncn4C3CCCCC3)nc2c1	none
CCCNC(=O)c1csc(-c2c(C)nn(C)c2C)n1	GPR151 activ 5.2 | GPR151 confirm inactive | GPR119 ag inactive
O=C1CCC(=O)N1OCCOc1cccc(C(F)(F)F)c1	none
CCNc1nc(NCCc2ccc(O)cc2)c2ncn(-c3ccsc3)c2n1	none
Cc1ccc(NC(=O)C2CC(=O)N(c3ccc(F)cc3)C2)c(C)c1 (stereo not drawn)	GPR151 activ 19 | GPR151 confirm inactive | GPR119 ag inactive

Bioassay records deposited in PubChem BioAssay by The Scripps Research Institute Molecular Screening Center.
